Common to all, as to type: functional
Assay [1] concerns the target Solute carrier family 2, facilitated glucose transporter member 1 (Homo sapiens) (UniProt P11166). The assay can be described thus: ST_JUDE_LEISH: Cytotoxicity at 2uM final concentration against transgenic Leishmania Mexicana promastigotes LmGLUT1 that are glucose transport deficient and complemented with the human glucose transporter GLUT1. Activity is measured by DNA content using SYBR green in vitro.

For assay [2], the target named is Hexose transporter 1 (Plasmodium falciparum) (UniProt O97467). The experiment in a line: ST_JUDE_LEISH: Cytotoxicity at 2uM final concentration against transgenic Leishmania Mexicana promastigotes LmPfHT that are glucose transport deficient and complemented with the Plasmodium falciparum hexose transporter. Activity is measured by DNA content using SYBR green in vitro.

The target of assay [3] is Glucose transporter (Leishmania mexicana) (UniProt O61059). The experiment in a line: ST_JUDE_LEISH: Cytotoxicity at 2uM final concentration against transgenic Leishmania Mexicana promastigotes LmGT2 that are glucose transport deficient and complemented with the L. Mexicana glucose transporter 2. Activity is measured by DNA content using SYBR green in vitro.

Chain of Solute carrier family 2, facilitated glucose transporter member 1 (Homo sapiens) (P11166 whole entry): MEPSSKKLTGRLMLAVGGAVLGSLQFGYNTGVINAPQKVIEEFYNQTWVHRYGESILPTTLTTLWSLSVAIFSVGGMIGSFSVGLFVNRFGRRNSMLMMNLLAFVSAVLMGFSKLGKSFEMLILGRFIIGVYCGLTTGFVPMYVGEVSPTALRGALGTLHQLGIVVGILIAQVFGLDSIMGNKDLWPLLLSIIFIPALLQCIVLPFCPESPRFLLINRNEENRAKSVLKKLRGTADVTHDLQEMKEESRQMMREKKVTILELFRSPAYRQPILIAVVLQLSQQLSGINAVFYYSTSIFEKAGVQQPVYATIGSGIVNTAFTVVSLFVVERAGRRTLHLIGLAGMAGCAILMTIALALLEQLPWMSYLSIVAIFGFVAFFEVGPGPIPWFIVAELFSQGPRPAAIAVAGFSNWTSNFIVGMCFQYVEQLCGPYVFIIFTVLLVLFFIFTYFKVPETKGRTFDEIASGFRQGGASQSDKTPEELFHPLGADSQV

With `Cc1cc(C)c(S(=O)(=O)N2CCCCC(c3cccc(C(F)(F)F)c3)=N2)c(C)c1`, the inhibition in assay [1] was determined as 1.84%; in assay [2], 1.41%; in assay [3], 1.47%.

As for `CC(C)CNCc1cccc(-c2ccc(CNC3CCN(Cc4ccccc4)CC3)cc2)c1`, the inhibition turned out to be 6.62% in assay [1], 7.43% in assay [2] and 4.78% in assay [3].

`O=C(Nc1cc2cc(-c3ccc(CN4CCCCC4)cc3)ccc2n2cnnc12)NC1CCCC1`: the values for the inhibition in assay [1], in assay [2] and in assay [3] were 22.1%, 6.44% and 3.67%, respectively.

Turning to `CC(O)C1CCCCN1C(=O)c1cccc(-c2cccc(-c3nc4cc(C(F)(F)F)ccc4[nH]3)c2)c1` (stereo not given), the inhibition is -0.23% in assay [1], 1.12% in assay [2] and -0.12% in assay [3].

As for `O=C(C=Cc1ccc(Cl)c(Cl)c1)NCCCCCN1CCC(c2n[nH]c3ccccc23)CC1`, the inhibition worked out at 1.5% in assay [1], 2.15% in assay [2] and 1.44% in assay [3].

As for `CCC[C@@H]([C@@H](CC1CCCCC1)C(=O)N[C@H](C(=O)Nc1nccs1)C(C)(C)SCCNC(=O)OCc1ccccn1)N(O)C=O`, the inhibition was -3.15% in assay [1], -0.71% in assay [2] and 8.17% in assay [3].

Take `O=C(Nc1ccc(-c2cccc(-c3nc4ccccc4[nH]3)c2)cc1)Nc1ccc2c(c1)OCO2`: the inhibition in assay [1] worked out at 1.87%; in assay [2] it was 2.62%; in assay [3], 0.58%.

As to `O=C(/C=C/c1ccccc1Cl)Nc1ccc(Br)c(OCCN2CCN(CCN3CCOCC3)CC2)c1`, the values for the inhibition in assay [1], in assay [2] and in assay [3] were 1.48%, 1.38% and 0.88%, respectively.

With `COc1ccc2nc(-c3ccc(C(=O)NCCCN4CCN(c5cc(Cl)ccc5OC)CC4)cc3)[nH]c2c1`, the inhibition in assay [1] is 0.75%; in assay [2] it was 0.77%; in assay [3], -0.2%.

Take `COc1ccc2c(c1)[nH]c1c(/C=C/c3ccc([N+](=O)[O-])cc3)nccc12`: the values for the inhibition in assay [1], in assay [2] and in assay [3] were 3.75%, 4.42% and 3.6%, respectively.

Turning to `CN1CCN(c2nsc3ccc(-c4ccc(NC(=O)Nc5cc(C(F)(F)F)ccc5F)cc4)cc23)CC1`, the results for the inhibition in assay [1], in assay [2] and in assay [3] were 5.16%, 1.74% and 2.12%, respectively.

As for `NS(=O)(=O)c1cccc(Br)c1`, the inhibition was determined as 2.38% in assay [1], 0.12% in assay [2] and 2.22% in assay [3].

Regarding `COc1ccc2nccc(NC(=O)C3(O)CCC(NCc4ncc5c(c4Cl)OCCO5)CC3)c2n1` (stereo not given), the inhibition in assay [1] worked out at 7.91%; in assay [2], 8.5%; in assay [3], 2.13%.

As to `COc1ccc2[nH]ccc(=NN=Cc3ccccc3F)c2c1`, the inhibition in assay [1] was determined as 7.58%; in assay [2] it was 7.67%; in assay [3] it was 7.56%.

Regarding `CCCCOc1c(CCC)cc(Cc2cnc(N)nc2N)cc1CCC`, the inhibition in assay [1] is 7.57%; in assay [2], 3.82%; in assay [3], -0.35%.

As for `N#Cc1ccc2[nH]cc(CN3CCC4(CC3)CN(CCNCc3ccccc3)C(=O)O4)c2c1`, the inhibition in assay [1] was 4.35%; in assay [2], 4.4%; in assay [3], -0.76%.

As to `CCn1c2ccccc2c2cc(Cc3cnc(N)nc3N)ccc21`, the inhibition was 9.49% in assay [1], 8.51% in assay [2] and 3.47% in assay [3].

For the molecule `CC(C)c1ccc2c(c1)c(SC(C)(C)C)c(CC(C)(C)C#N)n2Cc1ccc(Cl)cc1`, the results for the inhibition in assay [1], in assay [2] and in assay [3] were 3.18%, 0.69% and -0.23%, respectively.

Consider `COc1ccc(S(=O)(=O)NC2CCN(c3ccc(C(F)(F)F)cc3NC(=O)OCC(C)C)CC2)cc1`, for which the inhibition in assay [1] is 0.36%; in assay [2], 1.75%; in assay [3], 2.43%.

Regarding `O=c1cc(NCCC(CNCc2ccc(Br)o2)NCc2cc(Br)cc(Br)c2)[nH]c2ccccc12` (stereo not given), the values for the inhibition in assay [1], in assay [2] and in assay [3] were 8.13%, 8.45% and 6.87%, respectively.

For `CCOC(=O)CCCc1cc(NC2CCN(C)CC2)nc(Nc2ccc(OC)cc2)n1`, the inhibition was -0.13% in assay [1], 0.24% in assay [2] and 1.72% in assay [3].

`Cc1[nH]c(C)c(-c2ccc(Oc3ccc(F)cc3)cc2)c(=O)c1Cl`: the results for the inhibition in assay [1], in assay [2] and in assay [3] were 4.38%, 4.42% and 3.79%, respectively.

`O=C(c1cc(C(=O)Nc2ccc(F)cc2)c(=O)n(-c2ccc(F)cc2)c1)c1cc(Cl)ccc1O`: the inhibition in assay [1] amounted to 0.23%; in assay [2] it was 2.19%; in assay [3], 0.22%.

`Cc1cccc2nc(-c3ccc(-c4cccc(CNCCNC(=O)c5ccnn5C)c4)s3)[nH]c12`: the inhibition is 3.8% in assay [1], 4.31% in assay [2] and 3.87% in assay [3].

As to `Cc1cc(C(F)(F)F)nn1-c1ccc(NC(=O)c2ccco2)cc1`, the inhibition is -2.06% in assay [1], -1.65% in assay [2] and -1.05% in assay [3].

With `CC(=O)N(C)c1cccc(C(=O)Nc2cccc(-c3cccc(-c4nc5cccc(C)c5[nH]4)c3)c2)c1`, the inhibition in assay [1] amounted to 13.3%; in assay [2], 3.96%; in assay [3] it was 11.4%.

On to `CC(C)(C)c1ccc(CN2CCC(NC(=O)c3cc(-c4cccc(C(F)(F)F)c4)cs3)C2)cc1` (stereo not given), for which the results for the inhibition in assay [1], in assay [2] and in assay [3] were 0.92%, 0.62% and 1.98%, respectively.

For `O=C(Nc1ccccc1Cl)c1cc2ccccc2cc1O`, the inhibition was -2.32% in assay [1], -1.17% in assay [2] and -0.43% in assay [3].

In the case of `Cn1cc(CCNc2ccnc(NCCc3coc4ccccc34)n2)c2ccccc21`, the inhibition in assay [1] was 8.67%; in assay [2], 6.89%; in assay [3] it was 2.14%.

As to `Cn1cncc1C(=O)Nc1ccc(-c2ccc(-c3nc4cc(C(F)(F)F)ccc4[nH]3)cc2)cc1`, the inhibition in assay [1] came out at 20.8%; in assay [2], 15%; in assay [3], 4.64%.

Consider `O=C(NCCCCN1CCC(c2ccc3ccccc3c2O)CC1)c1ccc(NC(=O)c2ccc(Cl)cc2)cc1`, for which the inhibition in assay [1] is -0.08%; in assay [2], 1.46%; in assay [3], 0.92%.

Regarding `CN(CC(=O)Nc1cc(C(F)(F)F)ccc1-n1cncn1)Cc1nc2ccccc2s1`, the inhibition in assay [1] was determined as 2.07%; in assay [2] it was 2.69%; in assay [3], 5.21%.

`COc1ccc(C=C2SC(=O)N=C2Nc2ccccc2)c(OC)c1`: the inhibition turned out to be 6.71% in assay [1], 5.61% in assay [2] and 2.58% in assay [3].

Turning to `CCc1cn2c3c(cc(C(=O)N[C@@H](Cc4cc(F)cc(F)c4)[C@H](O)CNC4CC4)cc13)N(C)S(=O)(=O)CC2`, the inhibition is 3.44% in assay [1], 2.48% in assay [2] and 3.48% in assay [3].

As to `O=C(NC1CCN(CCN2CCC(c3c[nH]c4ccccc34)CC2)CC1)c1ccc(-c2ccc(C(F)(F)F)cc2)cc1`, the inhibition in assay [1] was 59%; in assay [2], 19.8%; in assay [3], 30.2%.

Values taken from ChEMBL document CHEMBL3433997, “St. Jude Leishmania screening dataset” (2016).
